Data on 22 molecules can be found in PMC12136788.

Numbering of substitutions follows the chain as printed. Whole data set: some 24,000 sequences, median “enrichment r” near 0.99, cut for the highest 2% near 3.7. What follows is part of a selection rich in the highest values, with near analogues and random picks from the rest.

T1: UNK ZnF1-3 (human, UniProt Q9C0B0 31-174)
T1 sequence: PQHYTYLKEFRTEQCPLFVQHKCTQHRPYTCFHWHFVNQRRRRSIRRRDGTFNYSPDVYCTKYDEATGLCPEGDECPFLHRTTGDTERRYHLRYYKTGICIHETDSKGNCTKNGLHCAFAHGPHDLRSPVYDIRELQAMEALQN

B1: 52098632_52100650_1216_3pUTR_ENSG00000128872_ENST00000249700|human|control|control (ssRNA)
RNA: GGGAGUUCUACAGUCCGACGAUCUACCUUCGGUCUGCUUCAACUCUCUUCUUACGAACCAGGUCAUUAUUCUUUGUGAUGGCAGCUGCCACCCUUGUUCGUGGCCCUUGCUUGGUAAACUGGUAUCCAAACUUGAGGAUCCUUCAACAGAGGAUUGAGCAUCA
B2: chr5:121736274:121736275:+_ENSMUSG00000042744_ENSMUST00000119892|mus_mus|FALSE|FALSE (ssRNA)
RNA: GGGAGUUCUACAGUCCGACGAUCCUGGUGAAUGCACAUGGCGCCAACAUGGUGCAGUAACUGGUUUAUGACUUCAUUUGUGCUAAUGGCCUCUUCUUUGGGCUCGGUGAUGAUAUGGCUGACACCCAGUCUCUGGCACACGUACAACAGAGGAUUGAGCAUCA
B3: chr3:128198961:128198962:-_ENSG00000179348_ENST00000341105|hu_hu|motif|central (ssRNA)
RNA: GGGAGUUCUACAGUCCGACGAUCACUGGACCCAAAAAGAGUUUAAAAAUAAAACAAUUAACUCAUCAGCGAGUUAAGCCGGUGCAUUUUUUUAAUAUUUUUUCUUUUGUCUCAGAGUAGGAGGCGAGGGGGUUGAAGGGUUAGCAACAGAGGAUUGAGCAUCA
B4: chr12:48362563:48362564:+_ENSG00000134291_ENST00000256686|hu_hu|hu_hu_hu_mus_False|58_78 (ssRNA)
RNA: GGGAGUUCUACAGUCCGACGAUCUCCGUCAAGCCCUUCGAUAGACCCUUGCGGGGGUGGUAAAAACCACUUUGUAUUUCUAAAAAAAAGAAACGCCAAAAACUUUCCAAAAAGCGGGGGUGGGGUGAGGCGGGAGGGGGAGGUCAACAGAGGAUUGAGCAUCA
B5: 119691784_119693947_668_CDS_ENSG00000158290_ENST00000371322|human|control|control (ssRNA)
RNA: GGGAGUUCUACAGUCCGACGAUCGAGUUCUUCUAAAUUGUACUUAAUUGAAGUACUAUUCUGAAUAGCUUCCACUGCUUCUUUCAGUUUUUGCCAGGUUUCAUCUGUGUAGUUUUCUGGUAAUUUAGGCUUAUCUUUAAAGUUCAACAGAGGAUUGAGCAUCA
B6: chr14:105235747:105235748:-_ENSG00000142208_ENST00000407796|hu_hu|FALSE|FALSE (ssRNA)
RNA: GGGAGUUCUACAGUCCGACGAUCACUUUUAUUGAAGAAUUUGGAGGGAAGGUUCCAUAUUAUAUUAUAAUAGUAAAAAUACUAAAGUUGAAUGUUGUAAAAAAACGCCGUGGUGCAGCGGCAGCGGCAGCGUCUGGCCAGGAGCAACAGAGGAUUGAGCAUCA
B7: 23376367_23376487_1679_3pUTR_ENSMUSG00000026158_ENSMUST00000027343|mouse|control|control (ssRNA)
RNA: GGGAGUUCUACAGUCCGACGAUCAUUUGAAAACACAUCCUAAAUGUAUUCUUUUAUUGGAUCUGGUCUUAAAACUUCUUAUUUAAUGUCCAAUUCAUUGUGAUCCAAAAUAAAAAGGCUUACAGCAAAAGUCACAGGUGGCCACAACAGAGGAUUGAGCAUCA
B8: chr10:71978566:71978567:-_ENSG00000180817_ENST00000373232|hu_hu|motif|central (ssRNA)
RNA: GGGAGUUCUACAGUCCGACGAUCUAAAGGGUCCUUUGUAGCAAUCUCCAUUUUUGCAUUAGACCAGCGUGGUACUUCAACGGCCAUGUGAAACACAUCCUUAUCUGCAUAAAUUGGAAUAUCAUGAAAUGGAGAUAUAUAUUGCAACAGAGGAUUGAGCAUCA
B9: chr17:55760890:55760891:+_ENSG00000153944_ENST00000284073|hu_mus|FALSE|FALSE (ssRNA)
RNA: GGGAGUUCUACAGUCCGACGAUCCAAUUUCAUAUGCAAUAUAAUACAGAAAGCAUGGCUGACCUUCAAUUUUAAAAAAAAAUGUAGUAAACUAUAUUGCUUUAUUCUUGAAGAUGCUGCUGCGGUGGGUGGAUGGCAGAGCGACAACAGAGGAUUGAGCAUCA
B10: chr14:21319500:21319501:-_ENSMUSG00000021816_ENSMUST00000161445|mus_hu|motif|central (ssRNA)
RNA: GGGAGUUCUACAGUCCGACGAUCGAGUUGUAUUCCAGGGCAUGAGGGAAGCAGGCCACCAAAGUAAAGGGAAAUACCAAACGGCAGUGGCAAUCAAUACAGGUCAAUAAUUGUGAAAAAUUAGCACAUGGUUCCAUUUAGUUUCAACAGAGGAUUGAGCAUCA
B11: chr2:129025431:129025432:+_ENSMUSG00000027397_ENSMUST00000028880|mus_mus|motif|central (ssRNA)
RNA: GGGAGUUCUACAGUCCGACGAUCUUGCCACAGUAGAUUCCAUUCUCUAGUGUAGUGGUUCUUUAAAUAAUAAGAGAAUUACGGAGCGGCUUUUGAGAUGUGUAAACGGAAUGAGGUAUCAAAAUGCUAUAAUAAAUAGUAUAUCAACAGAGGAUUGAGCAUCA
B12: chr2:151326667:151326668:-_ENSG00000115963_ENST00000263895|hu_hu|FALSE|FALSE (ssRNA)
RNA: GGGAGUUCUACAGUCCGACGAUCUUUAUUUGUCUUAUUUACACAUGCCAAGGUGGCAACGUGAAAAAUGUCUCUGACGCUAUUUUCCGACUGUAAAGCUGAGCAUUCGAUAUAAGUAGCUGCUCCAAUCUGUUUGGCCAUAUUCAACAGAGGAUUGAGCAUCA
B13: chr14:105235747:105235748:-_ENSG00000142208_ENST00000407796|hu_mus|FALSE|FALSE (ssRNA)
RNA: GGGAGUUCUACAGUCCGACGAUCGAAAAGCAAUUUUUAUUGAAUUUGGAGGGACAGUUUCUUAUUAUAAUAGUAAAAAUGCUGAAGCUGAAUGUUGUAAAAAACGACAUGGUGCAGCAAUGGCCAGCGUCUGGCCGGGAGGGGCAACAGAGGAUUGAGCAUCA
B14: chr14:105235747:105235748:-_ENSG00000142208_ENST00000407796|hu_hu|motif|central (ssRNA)
RNA: B6 RNA with U82G, A83G
B15: chr2:47387610:47387611:-_ENSG00000143933_ENST00000272298|hu_mus|FALSE|FALSE (ssRNA)
RNA: GGGAGUUCUACAGUCCGACGAUCUCCACGCAGAGUUACAGCUCCACACUUCAACAACAACAUGCUGACAGUUCCUAAAAGCUACUUUAAAAAAGGCAUAACCCAGAUGUUCCCUCAUUGGACCAACUCCAUCUAAGUUUAGAUCAACAGAGGAUUGAGCAUCA
B16: chr8:104447970:104447971:+_ENSG00000164934_ENST00000297579|hu_hu|hu_hu_hu_mus_False|88_98 (ssRNA)
RNA: GGGAGUUCUACAGUCCGACGAUCAUACACUUCCCUGCUUCGACUUUUGUCUACAGGAAAGAUUCUAAUAGACUUAUCAAAGCUGGCAGACACAAAUUCCUUCCCAGUGGGAGAGUAGUCCACAUCAAGUACUGCAGACACGUGCAACAGAGGAUUGAGCAUCA
B17: chr3:150289932:150289933:+_ENSG00000144895_ENST00000460851|hu_hu|hu_hu_hu_mus_False|28_58 (ssRNA)
RNA: GGGAGUUCUACAGUCCGACGAUCCUUGUAGUUUUUAACAUCCCAUACUUCCAUUUGUCCUCGAAGAUUUCCAAAUCCAGCUAAUACUAAUAUAUGUCCAUGAGGGCUAUAGUAGGCUGCGUUGCGAGGACCAGUCCCAAAGUCCAACAGAGGAUUGAGCAUCA
B18: chr13:51516861:51516862:+_ENSMUSG00000067586_ENSMUST00000087978|mus_mus|FALSE|FALSE (ssRNA)
RNA: GGGAGUUCUACAGUCCGACGAUCCUUGGUGACAUAGAGAAGGGCAAGGCCAAUGAUGGAGCAGAACUUCUUGGCAGUGACCUAUAUACACCAGGAGUGACAUGAGGGGAAGUCUUUAGUUAGUCAGACCAGGGUUACCUAAGGCAACAGAGGAUUGAGCAUCA
B19: chr19:5940991:5940992:-_ENSMUSG00000024833_ENSMUST00000025752|mus_hu|FALSE|FALSE (ssRNA)
RNA: GGGAGUUCUACAGUCCGACGAUCGUUCACACAGACACAGCCGAGGACAUCCUUCACGAAGUACCUCAGCUCUGACGGGAUGAUGAGGACAUCUGGGGUGACAGGCAGCUGUGCGUAAACAUAGAACGACUCAUAGUCAAUGGCCAACAGAGGAUUGAGCAUCA
B20: chr6:168291551:168291552:+_ENSG00000130396_ENST00000400822|hu_mus|motif|central (ssRNA)
RNA: GGGAGUUCUACAGUCCGACGAUCAUGUUUCUUCAUUUUCUUUGGGAUGUAGUCCGGUGGUCUCCUCUUCAACUGAAAGACGGAAAUCCCUUUGUCACUUGGCCAUUCCCUGAAGAUUUGUAAAGGACAUUCAUCAUCGUCAAGCAACAGAGGAUUGAGCAUCA
B21: chr16:50257146:50257147:+_ENSG00000121274_ENST00000436909|hu_mus|FALSE|FALSE (ssRNA)
RNA: GGGAGUUCUACAGUCCGACGAUCUAUCCGGAUGCCAGUCUUUAAGUAAUUGAAGUGCCGUCCAUAUAAUUCAAAAAACUCUAUUAAGAGAACACCAUAGUUUGUAUUGGGGAUGCAAGCAUCUUCCCUGGGAUGUAACUGAAGCAACAGAGGAUUGAGCAUCA
B22: chr1:39494447:39494448:+_ENSG00000168653_ENST00000372967|hu_mus|hu_hu_hu_mus_False|18_18 (ssRNA)
RNA: GGGAGUUCUACAGUCCGACGAUCGCACCGAGCGGCGUUCUUAUAGGGCUGUUCUGCGCUUAGGAACAUAAAGUGCCGGUCCAGGCUGAUGCCCAGCUUUUUCUGUAUGUCAAGGAAAGGCAUGGCCCUGCAGUGCCCUUGUCACAACAGAGGAUUGAGCAUCA

The experiment concerns the target T1, UNK ZnF1-3. The experiment is described as follows: nsRBNS (natural sequence RNA bind-n-seq); RBNS binding buffer (assumed for nsRBNS): 25 mM Tris pH 7.5, 150 mM KCl, 3 mM MgCl2, 0.01% Triton X-100, 500 ug/ml BSA, 20 U/ml SUPERase-In, 4 C; UNK is unkempt and MSI1 is Musashi-1; names of the RNAs are library labels; protein concentration not given here; high values mean tight binding.
The molecule B1 registered a binding signal of 0.553 enrichment R.

With B2, the binding signal is 0.813 enrichment R.

Take B3: the binding signal is 1.54 enrichment R.

Take B4: the binding signal was 3.57 enrichment R.

With B5, the binding signal worked out at 0.363 enrichment R.

With B6, the binding signal was determined as 7.85 enrichment R.

For B7, the binding signal stood at 0.637 enrichment R.

For B8, the binding signal is 0.593 enrichment R.

As for B9, the binding signal was 1.14 enrichment R.

As to B10, the binding signal stood at 2.39 enrichment R.

B11 showed a binding signal of 1.26 enrichment R.

In the case of B12, the binding signal came out at 0.818 enrichment R.

B13: the binding signal stood at 4.04 enrichment R.

Turning to B14, the binding signal amounted to 5.41 enrichment R.

B15 came in with a binding signal of 1.21 enrichment R.

In the case of B16, the binding signal was found to be 0.947 enrichment R.

B17: the binding signal amounted to 1.1 enrichment R.

Turning to B18, the binding signal was found to be 1.32 enrichment R.

For the molecule B19, the binding signal was determined as 1.51 enrichment R.

Turning to B20, the binding signal turned out to be 0.653 enrichment R.

In turn, B21 gave a binding signal of 1.63 enrichment R.

On to B22, for which the binding signal came to 0.805 enrichment R.
